According to PubChem BioAssay (NCATS):
Results filed as inconclusive are left out. A call without a number means that no potency is given here. Activity calls are given as the source filed them. Unless noted, calls follow the shape of the dose curve; as a rule, active = well fitted curve in the direction sought with a large enough effect; inconclusive = small, poorly fitted or top-dose-only effect, or another doubt; inactive = no such curve, though single readings can be large; an effect the other way counts as inactive or inconclusive.

Assays:
[1] = qHTS assay for measurement of the activity of small molecule inhibitors on Zika virus induced Caspase-3 activity in human astrocytoma cells (AID 1224859)
In short: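 Caspase activation in ZIKV-infected SNB-19 cells (2 FFU/cell, 6 h) measured by Caspase-Glo 3/7 luminescence after 30 min RT; compound pre-incubated 1 h; normalised to uninfected and infected controls.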

[2] = target: Atrial natriuretic peptide receptor 1 (Homo sapiens) (UniProt P16066); assay: Natriuretic polypeptide receptor (hNpr1) antagonism - Pilot screen (AID 1347049; calls by dose curve;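 also: agonist-evoked cGMP luminescence read 20 min after hNppA addition; series mostly up to about 58 µM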)
In short: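 HEK293 cells co-expressing hNpr1 and the GloSensor pGS-40F cGMP luciferase sensor were preloaded with 2% GloSensor reagent for 2 h. Compounds were added for 30 min at room temperature, then cells were stimulated with 0.1 nM hNppA for 20 min before luminescence readout.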

[3] = target: Atrial natriuretic peptide receptor 2 (Homo sapiens) (UniProt P20594); assay: Natriuretic polypeptide receptor (hNpr2) antagonism - Pilot subtype selectivity assay (AID 1347050; calls by dose curve; also: potency is read from the fitted curve at half-maximal effect)
In short: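 cGMP-sensor HEK293/hNpr2 cells; 2% GloSensor reagent 2 h RT; compounds 30 min; baseline luminescence read; 1 nM hNppC agonist 20 min RT; final luminescence read by CCD camera. Antagonism = reduced post-agonist signal.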

[4] = NS1 protein of Zika virus - qHTS assay to identify small molecule inhibitors in human HEK 293 cells (AID 1347053); also: series mostly up to about 46 µM; nearly all actives have a fitted effect of over 55% in size
In short: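 Following 20 h seeding, HEK 293 cells took compound, then 1 h later ZIKV MR766 (MOI = 0.5). Incubation ran 24 h at 37 C before TR-FRET detection of NS1; a drop in signal indicates inhibition.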

[5] = target: T1, Tyrosine-protein phosphatase non-receptor type substrate 1 (Homo sapiens) + Leukocyte surface antigen CD47 (Homo sapiens) (UniProt P78324+Q08722); assay: CD47-SIRPalpha protein protein interaction - LANCE assay qHTS validation (AID 1347057; active = well fitted curve in the direction sought with a large enough effect in the signal ratio, with a control signal flat, not every such curve was filed as active; the % refers to the signal ratio; also: series mostly up to about 38 µM)
In short: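 First, His-tagged CD47 and Eu-labelled anti-His antibody met the compound for 30 min; next, site-specifically biotinylated SIRPalpha was added for 30 min; finally streptavidin-APC was added before reading the TR-FRET ratio.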

[6] = target: T1, Tyrosine-protein phosphatase non-receptor type substrate 1 (Homo sapiens) + Leukocyte surface antigen CD47 (Homo sapiens); assay: CD47-SIRPalpha protein protein interaction - HTRF assay qHTS validation (AID 1347058; active = well fitted curve in the direction sought with a large enough effect in the signal ratio, not every such curve was filed as active; the % refers to the signal ratio; also: series mostly up to about 38 µM)
In short: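 TR-FRET read (Ch1/Ch2 ratio) of soluble extracellular CD47 and Avi-biotinylated SIRPalpha domains in PBS pH 7.4 with 0.05% IGEPAL; 7-point compound titration. Sequential 30 min room-temperature steps; non-biotinylated SIRPalpha as control inhibitor.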

[7] = target: T1, Tyrosine-protein phosphatase non-receptor type substrate 1 (Homo sapiens) + Leukocyte surface antigen CD47 (Homo sapiens); assay: CD47-SIRPalpha protein protein interaction - Alpha assay qHTS validation (AID 1347059);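 also: bead proximity luminescence from CD47 binding SIRPalpha after compound preincubation with SIRPalpha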
In short: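 Soluble extracellular domains: Avi-tag biotinylated SIRPalpha (25 nM) preincubated 30 min RT with compound, then 6His-CD47 (12.5 nM) 30 min; Ni-NTA acceptor and streptavidin donor beads (10 ug/mL) 30 min, AlphaScreen read. PBS pH 7.4, 0.05% IGEPAL.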

[8] = target: Parathyroid hormone/parathyroid hormone-related peptide receptor (Homo sapiens) (UniProt Q03431); assay: qHTS for PTHR1 Agonists: Optimization Screen against the NCGC LOPAC library (AID 1347079);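 also: GloSensor cAMP luminescence in HEK-293 GP2 cells expressing human PTHR1 with IBMX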
In short: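 Compounds were tested across a qHTS titration. PTHR1-expressing GP2 cells report cAMP rises via GloSensor luminescence after 1 hr compound exposure at 37C with IBMX present.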

Sequence of Atrial natriuretic peptide receptor 1 (Homo sapiens) (P16066 whole entry, looked up): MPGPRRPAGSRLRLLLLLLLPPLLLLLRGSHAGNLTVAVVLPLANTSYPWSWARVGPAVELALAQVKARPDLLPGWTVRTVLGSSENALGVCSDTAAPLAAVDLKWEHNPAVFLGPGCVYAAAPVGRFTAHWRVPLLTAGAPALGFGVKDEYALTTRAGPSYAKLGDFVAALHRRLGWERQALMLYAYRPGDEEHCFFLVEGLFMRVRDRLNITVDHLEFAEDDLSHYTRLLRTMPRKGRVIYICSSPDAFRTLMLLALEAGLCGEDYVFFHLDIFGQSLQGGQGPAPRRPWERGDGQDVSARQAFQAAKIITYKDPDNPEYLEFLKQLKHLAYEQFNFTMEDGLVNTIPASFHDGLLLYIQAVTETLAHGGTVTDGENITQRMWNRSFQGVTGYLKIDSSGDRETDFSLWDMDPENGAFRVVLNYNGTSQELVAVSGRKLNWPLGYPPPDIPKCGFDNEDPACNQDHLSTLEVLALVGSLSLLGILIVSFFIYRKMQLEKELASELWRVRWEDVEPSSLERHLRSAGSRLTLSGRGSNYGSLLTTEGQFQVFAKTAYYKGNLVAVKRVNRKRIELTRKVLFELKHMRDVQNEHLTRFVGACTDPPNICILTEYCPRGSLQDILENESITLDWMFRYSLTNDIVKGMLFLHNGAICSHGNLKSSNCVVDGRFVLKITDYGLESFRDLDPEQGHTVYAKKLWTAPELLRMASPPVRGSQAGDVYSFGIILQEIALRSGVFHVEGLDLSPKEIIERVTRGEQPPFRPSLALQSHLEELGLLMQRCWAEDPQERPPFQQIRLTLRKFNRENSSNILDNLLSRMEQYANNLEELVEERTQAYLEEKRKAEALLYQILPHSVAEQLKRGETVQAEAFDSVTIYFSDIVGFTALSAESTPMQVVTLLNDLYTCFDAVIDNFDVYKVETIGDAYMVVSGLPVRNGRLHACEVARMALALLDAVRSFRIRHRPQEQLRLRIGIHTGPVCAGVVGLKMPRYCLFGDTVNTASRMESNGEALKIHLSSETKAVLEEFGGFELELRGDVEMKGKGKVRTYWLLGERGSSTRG
Sequence of Parathyroid hormone/parathyroid hormone-related peptide receptor (Homo sapiens) (Q03431 whole entry, looked up): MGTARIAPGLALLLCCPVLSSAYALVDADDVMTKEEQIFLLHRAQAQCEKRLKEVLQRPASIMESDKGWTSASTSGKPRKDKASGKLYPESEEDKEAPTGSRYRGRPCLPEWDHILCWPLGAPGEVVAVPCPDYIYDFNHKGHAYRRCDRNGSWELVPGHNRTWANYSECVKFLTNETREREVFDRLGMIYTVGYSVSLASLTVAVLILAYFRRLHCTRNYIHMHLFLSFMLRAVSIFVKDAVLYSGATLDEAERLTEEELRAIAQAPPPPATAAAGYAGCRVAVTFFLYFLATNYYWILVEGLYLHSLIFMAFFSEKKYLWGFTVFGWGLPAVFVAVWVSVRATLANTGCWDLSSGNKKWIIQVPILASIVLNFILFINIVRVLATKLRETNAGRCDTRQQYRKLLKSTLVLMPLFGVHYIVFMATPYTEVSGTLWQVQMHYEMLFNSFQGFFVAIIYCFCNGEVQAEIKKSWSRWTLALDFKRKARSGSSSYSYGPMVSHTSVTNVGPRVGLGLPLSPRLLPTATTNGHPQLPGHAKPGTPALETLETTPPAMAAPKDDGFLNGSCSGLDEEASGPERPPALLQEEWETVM
Sequence of Atrial natriuretic peptide receptor 2 (Homo sapiens) (P20594 whole entry, looked up): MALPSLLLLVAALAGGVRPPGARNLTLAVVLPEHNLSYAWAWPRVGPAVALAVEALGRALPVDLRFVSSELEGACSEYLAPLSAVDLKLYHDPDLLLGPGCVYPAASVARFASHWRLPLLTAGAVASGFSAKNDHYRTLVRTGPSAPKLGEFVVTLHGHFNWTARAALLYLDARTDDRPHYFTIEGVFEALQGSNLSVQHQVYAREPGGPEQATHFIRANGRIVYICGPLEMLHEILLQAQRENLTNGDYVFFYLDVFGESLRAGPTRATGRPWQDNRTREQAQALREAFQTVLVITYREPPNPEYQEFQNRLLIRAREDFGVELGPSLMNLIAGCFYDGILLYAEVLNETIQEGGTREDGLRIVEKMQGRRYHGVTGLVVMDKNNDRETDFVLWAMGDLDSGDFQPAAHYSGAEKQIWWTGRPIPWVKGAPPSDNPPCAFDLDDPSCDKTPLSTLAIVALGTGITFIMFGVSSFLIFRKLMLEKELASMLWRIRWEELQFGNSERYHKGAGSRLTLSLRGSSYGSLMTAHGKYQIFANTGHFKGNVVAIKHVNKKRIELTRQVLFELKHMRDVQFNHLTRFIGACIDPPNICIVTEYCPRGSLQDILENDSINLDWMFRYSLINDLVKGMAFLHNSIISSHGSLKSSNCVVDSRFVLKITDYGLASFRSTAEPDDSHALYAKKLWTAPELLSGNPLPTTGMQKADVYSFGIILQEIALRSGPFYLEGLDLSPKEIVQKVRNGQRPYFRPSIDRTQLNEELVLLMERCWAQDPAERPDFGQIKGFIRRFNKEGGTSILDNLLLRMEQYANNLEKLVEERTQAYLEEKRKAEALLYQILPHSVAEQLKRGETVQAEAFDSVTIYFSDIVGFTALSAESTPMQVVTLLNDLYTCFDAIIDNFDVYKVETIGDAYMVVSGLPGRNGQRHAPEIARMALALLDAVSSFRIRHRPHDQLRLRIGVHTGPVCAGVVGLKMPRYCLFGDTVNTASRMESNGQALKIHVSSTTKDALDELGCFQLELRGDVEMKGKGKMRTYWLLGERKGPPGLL
T1 sequence (P78324 whole entry, looked up): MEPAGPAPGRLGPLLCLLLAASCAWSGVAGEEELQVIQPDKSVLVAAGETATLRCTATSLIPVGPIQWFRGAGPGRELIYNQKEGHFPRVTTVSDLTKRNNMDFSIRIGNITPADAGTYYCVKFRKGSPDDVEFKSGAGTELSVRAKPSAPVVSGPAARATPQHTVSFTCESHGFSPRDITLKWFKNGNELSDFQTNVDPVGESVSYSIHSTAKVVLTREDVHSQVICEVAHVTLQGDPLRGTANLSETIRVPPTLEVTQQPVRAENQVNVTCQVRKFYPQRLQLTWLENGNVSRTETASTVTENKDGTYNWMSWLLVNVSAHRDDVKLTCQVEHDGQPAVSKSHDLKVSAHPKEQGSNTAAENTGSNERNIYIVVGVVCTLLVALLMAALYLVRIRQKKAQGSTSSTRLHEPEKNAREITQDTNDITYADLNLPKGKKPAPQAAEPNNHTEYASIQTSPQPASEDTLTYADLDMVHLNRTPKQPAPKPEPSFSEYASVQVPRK
T1 sequence (Q08722 whole entry, looked up): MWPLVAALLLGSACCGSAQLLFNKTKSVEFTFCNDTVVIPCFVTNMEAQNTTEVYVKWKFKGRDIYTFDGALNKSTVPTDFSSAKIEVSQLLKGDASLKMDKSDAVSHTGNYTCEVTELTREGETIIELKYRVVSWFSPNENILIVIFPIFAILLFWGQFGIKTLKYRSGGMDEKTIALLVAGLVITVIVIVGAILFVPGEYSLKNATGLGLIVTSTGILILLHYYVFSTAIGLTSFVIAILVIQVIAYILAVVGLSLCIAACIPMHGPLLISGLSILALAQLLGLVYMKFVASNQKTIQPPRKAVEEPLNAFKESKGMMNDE

With `C=CC(C)=C[C@@]1(C)SC(=O)C(C)=C1O` the Potency [1] was “inactive”, the Potency [2] was “inactive” and the Potency [3] was “inactive”. For the same compound, the Potency [4] was “inactive”, the Potency [5] was “inactive” and the outcome [6] was “inactive”. For the same compound, the Potency [7] was “inactive” and the Potency [8] was “inactive”.

With `O=c1[nH]c2cc(Cl)c(Cl)cc2[nH]c1=O` the Potency [1] was “inactive”, the Potency [2] was “inactive” and the Potency [3] was “inactive”. The Potency [8] was “inactive”.

With `CN(C)C(N)=NCCC[C@H](N)C(=O)O` the Potency [1] was “inactive”, the Potency [2] was “inactive” and the Potency [3] was “inactive”. The Potency [5] was “inactive”, the outcome [6] was “inactive” and the Potency [7] was “inactive”. For the same compound, the Potency [8] was “inactive”.

In the case of `O=C(O)[C@@H]1C[C@@H](C(=O)O)N1`, the Potency [1] is reported as “inactive”, the Potency [2] is reported as “inactive” and the Potency [3] is reported as “inactive”. For the same compound, the Potency [8] was “inactive”.

For `COc1cc(C(O)CO)ccc1OS(=O)(=O)O` (stereo not drawn), the Potency [1] was “inactive”, the Potency [2] was “inactive” and the Potency [3] was “inactive”. The Potency [4] was “inactive”, the Potency [5] was “inactive” and the outcome [6] was “inactive”. For the same compound, the Potency [7] was “inactive” and the Potency [8] was “inactive”.

With `O=C(O)[C@@H]1C[C@H](C(=O)O)N1` the Potency [1] was “inactive”, the Potency [2] was “inactive” and the Potency [3] was “inactive”. For the same compound, the Potency [8] was “inactive”.

For `CCCCCCCCCCCCCCCCCC(=O)NCC(COP(=O)([O-])OCC[N+](C)(C)C)OCC` (stereo not drawn), the Potency [1] was “inactive”, the Potency [2] was “inactive” and the Potency [8] was “inactive”.

For `N=C(N)SCCc1ccc(CCSC(=N)N)cc1`, the Potency [1] was “inactive”, the Potency [2] was “inactive” and the Potency [3] was “inactive”. For the same compound, the Potency [8] was “inactive”.

For `CC[C@@H](C)[C@H]1O[C@]2(CC[C@H]1C)C[C@@H]1C[C@@H](CC=C(C)[C@@H](O[C@H]3C[C@H](OC)[C@@H](O[C@H]4C[C@H](OC)[C@@H](O)[C@H](C)O4)[C@H](C)O3)[C@@H](C)C=CC=C3CO[C@@H]4[C@H](O)C(C)=C[C@@H](C(=O)O1)[C@]34O)O2`, the Potency [1] was “inactive”, the Potency [2] was “inactive” and the Potency [3] was “inactive”. For the same compound, the Potency [5] was “inactive”, the outcome [6] was “inactive” and the Potency [7] was “inactive”. The Potency [8] was “inactive”.

With `Nc1ncnc2c1c(I)cn2[C@@H]1C[C@H](N)[C@@H](O)[C@H]1O` the Potency [1] was “inactive”, the Potency [2] was “inactive” and the Potency [8] was “inactive”.

For `O=P(O)(O)C(Cl)(Cl)P(=O)(O)O`, the Potency [1] was “inactive”, the Potency [3] was “inactive” and the Potency [4] was “inactive”. For the same compound, the Potency [5] was “inactive”, the outcome [6] was “inactive” and the Potency [7] was “inactive”. For the same compound, the Potency [8] was “inactive”.

With `C[N+](C)(CCCCCC[N+](C)(C)CCCN1C(=O)c2cccc3cccc(c23)C1=O)CCCN1C(=O)c2cccc3cccc(c23)C1=O` the Potency [1] was “inactive”, the Potency [2] was “inactive” and the Potency [3] was “inactive”. The Potency [8] was “inactive”.

For `Nc1nc(Cl)nc2c1ncn2[C@@H]1O[C@H](COP(=O)(O)OP(=O)(O)OP(=O)(O)O)[C@@H](O)[C@H]1O`, the Potency [1] was “inactive”, the Potency [2] was “inactive” and the Potency [3] was “inactive”. For the same compound, the Potency [4] was “inactive”, the Potency [5] was “inactive” and the outcome [6] was “inactive”. For the same compound, the Potency [7] was “inactive” and the Potency [8] was “inactive”.

For `O=Nc1ccc2oc(=O)ccc2c1`, the Potency [1] was “inactive”, the Potency [2] was “inactive” and the Potency [4] was “inactive”. The Potency [5] was “inactive”, the Potency [7] was “inactive” and the Potency [8] was “inactive”.

In the case of `O=C(O)c1cc(=O)c2c(Cl)cc(Cl)cc2[nH]1`, the Potency [1] is reported as “inactive”, the Potency [2] is reported as “inactive” and the Potency [3] is reported as “inactive”. The Potency [4] was “inactive”, the Potency [5] was “inactive” and the outcome [6] was “inactive”. For the same compound, the Potency [7] was “inactive” and the Potency [8] was “inactive”.

In the case of `Cn1cc(C2=C(c3ccc(Cl)cc3Cl)C(=O)NC2=O)c2ccccc21`, the Potency [1] is reported as “inactive”, the Potency [2] is reported as “inactive” and the Potency [3] is reported as “inactive”. The Potency [5] was “inactive”, the outcome [6] was “inactive” and the Potency [7] was “inactive”. For the same compound, the Potency [8] was “inactive”.

In the case of `OC[C@H]1O[C@@H](n2cnc3c(NC4CCCC4)ncnc32)[C@H](O)[C@@H]1O`, the Potency [1] is reported as “inactive”, the Potency [2] is reported as “inactive” and the Potency [3] is reported as “inactive”. The Potency [4] was “inactive”, the Potency [5] was “inactive” and the outcome [6] was “inactive”. The Potency [7] was “inactive” and the Potency [8] was “inactive”.

With `CO/S(=N\S(=O)(=O)c1ccc(Cl)cc1)c1ccc([N+](=O)[O-])cc1` (stereo not drawn) the Potency [1] was “inactive”, the Potency [2] was “inactive” and the Potency [3] was “inactive”. The Potency [8] was “inactive”.

With `CCOC(=O)N1CCN(/[N+]([O-])=N/Oc2ccc([N+](=O)[O-])cc2[N+](=O)[O-])CC1` the Potency [1] was “inactive”, the Potency [3] was 10.4 µM (active) and the Potency [4] was “inactive”. For the same compound, the Potency [5] was “inactive”, the Potency [7] was “inactive” and the Potency [8] was “inactive”.

For `CC(COc1ccc(/C=C/c2ccccc2)cc1)[N+](C)(C)C` (stereo not drawn), the Potency [1] was “inactive”, the Potency [2] was “inactive” and the Potency [3] was “inactive”. The Potency [8] was “inactive”.

For `Cc1ccc(S(=O)(=O)/C=C/C#N)cc1`, the Potency [1] was “inactive”, the Potency [2] was “inactive” and the Potency [3] was 9.27 µM (active). For the same compound, the Potency [5] was “inactive”, the outcome [6] was “inactive” and the Potency [7] was “inactive”. The Potency [8] was “inactive”.

In the case of `CCCCCCCCCCCCCCCC(=O)NCC(COP(=O)([O-])OCC[N+](C)(C)C)OCC` (stereo not drawn), the Potency [1] is reported as “inactive”, the Potency [3] is reported as “inactive” and the Potency [8] is reported as “inactive”.

With `CCCCC#Cc1nc(NC)c2ncn([C@@H]3O[C@H](CO)[C@@H](O)[C@H]3O)c2n1` the Potency [1] was “inactive”, the Potency [3] was “inactive” and the Potency [4] was “inactive”. For the same compound, the outcome [6] was “inactive”, the Potency [7] was “inactive” and the Potency [8] was “inactive”.

In the case of `CNC(=O)[C@H]1O[C@@H](n2cnc3c(NCc4ccc(N)cc4)ncnc32)[C@H](O)[C@@H]1O`, the Potency [1] is reported as “inactive”, the Potency [2] is reported as “inactive” and the Potency [3] is reported as “inactive”. The Potency [4] was “inactive”, the Potency [5] was “inactive” and the outcome [6] was “inactive”. For the same compound, the Potency [7] was “inactive” and the Potency [8] was “inactive”.
